Values joined by “and” are separate entries in the source; they are usually repeats but may differ in a detail not shown here. Equal entries are not always repeated. Out of some 5,500 compounds screened, about 2,000 (36%) were called active. Another 18% or so got no clear call; they are omitted. Rule as the data show it: active = normalized growth mostly below about 0.91 (no sharp cut-off); inconclusive = no clear call, values can overlap the other calls; inactive = mostly above about 0.92. The list shows a part of the results.
Assay: chemical genetic growth profiling, strain panel (AID 1159580);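 also: tested at 20 µM; growth read once vehicle control cultures reached saturation at 30 °C; 1 = growth at the plate median or of vehicle wells; lower values mean less growth of the strain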
Conditions: S. cerevisiae deletion strains, growth OD

Measured: normalized growth

CCN(CC)CCOc1ccc2c(c1)C(=O)c1cc(OCCN(CC)CC)ccc1-2
inactive: locus YAL013W, strain DEP1, stronger effect = lower value 1 | locus YAL021C, strain ccr4, stronger effect = lower value 0.962 | locus YAL026C, strain drs2, stronger effect = lower value 0.984 | locus YAL030W, strain snc1, stronger effect = lower value 1 | locus YBL061C, strain skt5, stronger effect = lower value 0.993 | locus YBR009C, strain hhf1, stronger effect = lower value 0.993 | locus YBR021W, strain FUR4, stronger effect = lower value 1.06 | locus YBR023C, strain chs3, stronger effect = lower value 0.98 | locus YBR171W, strain sec66, stronger effect = lower value 0.979 | locus YBR229C, strain ROT2, stronger effect = lower value 1 | locus YBR231C, strain swc5, stronger effect = lower value 0.974 | locus YBR279W, strain paf1, stronger effect = lower value 0.981 | locus YCL011C, strain gbp2, stronger effect = lower value 0.977 | locus YCL016C, strain dcc1, stronger effect = lower value 0.973 | locus YCL029C, strain bik1, stronger effect = lower value 0.975 | locus YCL061C, strain MRC1, stronger effect = lower value 0.981 | locus YCL069W, strain vba3, stronger effect = lower value 0.996 | locus YCR088W, strain abp1, stronger effect = lower value 0.984 | locus YDL005C, strain med2, stronger effect = lower value 0.966 | locus YDL035C, strain GPR1, stronger effect = lower value 0.991 | locus YDL040C, strain nat1, stronger effect = lower value 0.986 | locus YDL074C, strain BRE1, stronger effect = lower value 0.998 | locus YDL101C, strain DUN1, stronger effect = lower value 0.987 | locus YDL134C, strain PPH21, stronger effect = lower value 0.994 | locus YDL185W, strain tfp1, stronger effect = lower value 0.947 | locus YDL192W, strain arf1, stronger effect = lower value 0.984 | locus YDR001C, strain nth1, stronger effect = lower value 0.979 | locus YDR069C, strain doa4, stronger effect = lower value 0.96 | locus YDR101C, strain arx1, stronger effect = lower value 0.991 | locus YDR137W, strain rgp1, stronger effect = lower value 0.998 | locus YDR150W, strain NUM1, stronger effect = lower value 0.973 | locus YDR159W, strain sac3, stronger effect = lower value 1 | locus YDR162C, strain NBP2, stronger effect = lower value 1.02 | locus YDR195W, strain ref2 0.96 | locus YDR297W, strain sur2, stronger effect = lower value 0.997 | locus YDR318W, strain mcm21, stronger effect = lower value 0.98 | locus YDR334W, strain swr1, stronger effect = lower value 0.975 | locus YDR335W, strain msn5, stronger effect = lower value 0.989 | locus YDR388W, stronger effect = lower value 0.983 | locus YDR392W, strain spt3, stronger effect = lower value 0.807 | locus YDR502C, strain sam2, stronger effect = lower value 0.99 | locus YEL003W, strain gim4, stronger effect = lower value 0.99 | locus YEL037C, strain rad23, stronger effect = lower value 0.994 | locus YEL061C, strain CIN8 (second series), stronger effect = lower value 0.986 | locus YEL061C, strain CIN8, stronger effect = lower value 0.997 | locus YER015W, strain faa2, stronger effect = lower value 0.991 | locus YER016W, strain bim1, stronger effect = lower value 0.957 | locus YER110C, stronger effect = lower value 0.962 | locus YER111C, strain swi4, stronger effect = lower value 0.971 | locus YER155C, strain BEM2 (second series), stronger effect = lower value 0.937 | locus YER155C, strain BEM2, stronger effect = lower value 1 | locus YER167W, strain BCK2, stronger effect = lower value 0.982 | locus YFR010W, strain ubp6, stronger effect = lower value 0.992 | locus YGL078C, strain dbp3, stronger effect = lower value 0.98 | locus YGL086W, strain mad1, stronger effect = lower value 0.993 | locus YGL167C, strain pmr1, stronger effect = lower value 0.982 | locus YGL173C, strain kem1, stronger effect = lower value 0.978 | locus YGL227W, strain vid30, stronger effect = lower value 0.978 | locus YGL240W, strain doc1, stronger effect = lower value 0.983 | locus YGL248W, strain PDE1, stronger effect = lower value 1 | locus YGL253W, strain hxk2, stronger effect = lower value 0.983 | locus YGR078C, strain PAC10, stronger effect = lower value 0.996 | locus YGR135W, strain pre9, stronger effect = lower value 1.02 | locus YGR229C, strain SMI1, stronger effect = lower value 1.04 | locus YGR252W, strain gcn5, stronger effect = lower value 0.99 | locus YHR013C, strain ard1, stronger effect = lower value 0.933 | locus YHR027C, strain rpn1, stronger effect = lower value 0.979 | locus YHR030C, strain SLT2, stronger effect = lower value 0.977 and 0.988 | locus YHR079C, strain IRE1 (second series), stronger effect = lower value 0.989 | locus YHR079C, strain IRE1, stronger effect = lower value 0.977 | locus YHR094C, strain hxt1, stronger effect = lower value 0.972 | locus YHR129C, strain ARP1, stronger effect = lower value 0.998 | locus YHR142W, strain chs7, stronger effect = lower value 0.99 | locus YHR200W, strain rpn10, stronger effect = lower value 0.98 | locus YIL066C, strain RNR3, stronger effect = lower value 0.99 | locus YIL073C, strain SPO22, stronger effect = lower value 0.948 | locus YIL125W, strain kgd1, stronger effect = lower value 0.981 | locus YIR030C, strain dcg1, stronger effect = lower value 0.991 | locus YJL092W, strain hpr5, stronger effect = lower value 0.987 | locus YJL095W, strain BCK1 (second series), stronger effect = lower value 0.983 | locus YJL095W, strain BCK1, stronger effect = lower value 1 and 0.986 | locus YJL115W, strain asf1, stronger effect = lower value 0.98 | locus YJL129C, strain trk1, stronger effect = lower value 0.974 | locus YJL134W, strain LCB3, stronger effect = lower value 0.989 | locus YJL154C, strain vps35, stronger effect = lower value 0.979 | locus YJL164C, strain tpk1, stronger effect = lower value 0.993 | locus YJL166W, strain qcr8, stronger effect = lower value 0.984 | locus YJL168C, strain set2, stronger effect = lower value 0.983 | locus YJL187C, strain SWE1 (second series), stronger effect = lower value 0.983 | locus YJL187C, strain SWE1, stronger effect = lower value 0.981 | locus YJR043C, strain POL32, stronger effect = lower value 1.01 | locus YJR066W, strain TOR1, stronger effect = lower value 0.965

From PubChem BioAssay AID1159580 (chemical genetic matrix, 2015)
